# In all, about 320,000 compounds went through this assay and about 2,200 (0.69%) were called active. Shown is part of a subset that was picked to be rich in actives. Unmarked numbers belong to inactive results.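 How the source made its calls: active means inhibition above the mean of all tested compounds plus 3 SD, cutoff set per campaign (cut at about 30% in these data); inactive means the rest.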
# Target: Bcl-2-like protein 1 (Homo sapiens) (UniProt Q07817)
# Experiment: inhibitors of human Bcl-xL, primary screen, biochemical, fluorescence polarization, HTS (AID 2129);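 further: 0% = DMSO wells and 100% = unlabeled Bim-BH3 peptide competitor; inhibitors lower millipolarization by displacing the labeled peptide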
# Settings: GST-Bcl-xL / FITC-Bim BH3 peptide fluorescence polarization; at 10.9 µM; hits give high values
# Chain of Bcl-2-like protein 1 (Homo sapiens) (Q07817 whole entry, looked up): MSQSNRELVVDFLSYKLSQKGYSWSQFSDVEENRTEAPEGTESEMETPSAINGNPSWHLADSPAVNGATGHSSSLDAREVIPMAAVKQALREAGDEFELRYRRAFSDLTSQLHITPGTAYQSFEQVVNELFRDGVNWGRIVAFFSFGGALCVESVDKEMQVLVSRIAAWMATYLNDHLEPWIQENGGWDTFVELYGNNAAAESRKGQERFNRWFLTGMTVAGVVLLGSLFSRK
row,Structure (SMILES),inhibition
1,CCN(CC)c1ccc(C(=O)Nn2c(C)nc3ccccc3c2=O)cc1,5.43%
2,COc1ccc(CCNC(=O)COC(=O)c2cc(=O)c3ccccc3o2)cc1,-7.08%
3,CCOc1ccc(/C=N/OCC(=O)NCc2cccs2)cc1,2.85%
4,Cc1cc(F)ccc1N1CCC(N2CCN(C)C(CCO)C2)CC1 (stereo not drawn),8.78%
5,COc1cc(OC)cc(-c2c(-c3cccs3)c3cc(-c4ccc(OC)cc4F)ccc3n2C)c1,-0.84%
6,COc1ccc(C(=O)NCC(c2ccco2)N2CCc3ccccc32)cc1OC (stereo not drawn),3.87%
7,CCc1cccc(C)c1N(C(=O)Cn1c(CO)nc2ccccc21)C(C)COC (stereo not drawn),58.5% (active)
8,CCCCOC(=O)CNc1nnc(SCC(=O)OCC)[nH]c1=O,15.6%
9,C=CCOc1cccc(C2C(C(=O)c3ccc(C)o3)=C(O)C(=O)N2c2nnc(C)s2)c1 (stereo not drawn),88.7% (active)
10,COc1ccc(N2CC(C(=O)NCCN3C(=O)S/C(=C\c4cccnc4)C3=O)CC2=O)c(OC)c1 (stereo not drawn),149% (active)
11,COc1cc(C(=O)NCc2cc3cc(Cl)ccc3n2C)cc(OC)c1OC,1.45%
12,Cc1ccc(O)c(-c2cc(C(=O)Nc3c(C)n(C)n(-c4ccccc4)c3=O)[nH]n2)c1,2.52%
13,Cc1cccn2c(=O)c3cc(C#N)c(=NC(=O)c4cccnc4)n(CC4CCCO4)c3nc12 (stereo not drawn),47.4% (active)
14,COc1ccccc1C(=O)Nc1ccccc1C(=O)Nc1ccccc1,-2.98%
15,COc1ccc(C(=O)COC(=O)CNC(=O)c2cccs2)cc1Br,5.14%
16,Cc1ccc(C)c(N2CCN(C(=O)CCCn3c(=O)c4cccn4c4cccnc43)CC2)c1,1.63%
17,O=C(c1cccs1)n1nc(NCc2ccccc2)nc1NCc1ccccc1,-2.31%
18,Cn1cccc1C(=O)NNC(=O)COc1ccc(Br)cc1,1.85%
19,CCCC(C)c1nnc(NC(=O)C2CC(=O)N(c3ccc(OCC)cc3)C2)s1 (stereo not drawn),7.2%
20,COc1ccc2nc(SCc3ccccc3)nc(C)c2c1,1.64%
21,Cc1oc2c(C)c3oc(=O)c(CC(=O)N[C@@H](CC(C)C)C(=O)N[C@@H](Cc4ccccc4)C(=O)O)c(C)c3cc2c1C,10.3%
22,O=C(CSc1nc2ccccc2c(=O)n1-c1ccc(F)cc1)NC1CC1,6.71%

row,Structure (SMILES),inhibition
1,O=C(C1=C(O)C(=O)N(Cc2ccccc2)C1c1cccnc1)c1ccco1 (stereo not drawn),3.45%
2,O=C(O)CCn1c(Cc2ccccc2)nc2ccccc21,1.07%
3,CC(C)(C)OC(=O)NCCCC1=CC2=CC(=O)C(C)(OC(=O)c3ccco3)C(=O)C2=CO1 (stereo not drawn),62.9% (active)
4,Cc1cccc(NC(=O)c2cc(S(=O)(=O)N3CCC4(CC3)OCCO4)ccc2F)c1,0.06%
5,CCOc1nc(OCC)nc(-n2cc(-c3ccccc3)nn2)n1,6.35%
6,O=S(=O)([N-]c1nc2ccccc2nc1-[n+]1ccc(Cc2ccccc2)cc1)c1ccc(Br)s1,82.6% (active)
7,CCOC(=O)c1c(N)sc(C(C)=O)c1C,4.34%
8,Cc1ccc(S(=O)(=O)N(C)C)cc1NC(=O)c1n[nH]c(=O)c2ccccc12,-2.28%
9,O=c1c2cc(-c3ccccc3)sc2nc2n1N=C(c1cccs1)CS2,7.98%
10,Cc1cc2oc(=O)cc(CN(C)Cc3ccc(OC(F)F)cc3)c2cc1Cl,0.69%
11,Cc1ccc(NC(=O)CN(C)S(=O)(=O)c2cnc[nH]2)cc1C,2.37%
12,CSc1nc2ccccc2cc1/C=C(\C#N)c1ccc(Cl)cc1Cl,1.93%
13,COC(=O)/C=C(\Oc1ccccc1)C1(O)CCCCC1,1.07%
14,CCOc1ccc(C2C3=C(CCCC3=O)N(CC(=O)O)C3=C2C(=O)CCC3)cc1,6.72%
15,O=C(N/N=C/c1sc(N2CCCCC2)nc1-c1cccs1)c1cccnc1,-12.1%
16,O=C1Nc2ccccc2/C1=C/c1ccnc2ccccc12,2.91%
17,O=C(COC(=O)c1ccco1)NCc1ccc(Cl)cc1,3.7%
18,Nc1cccc2c1C(=O)N(Cc1nnc(-c3ccccc3Br)o1)C2=O,48% (active)
19,CC1=C(C(=O)OCc2ccccc2)C(c2ccco2)n2ncnc2N1 (stereo not drawn),1.01%
20,Cc1cc(C)c[n+](-c2nc3ccccc3nc2[N-]S(=O)(=O)c2cccs2)c1,5.77%
21,Cc1cc(NC(=O)C(C)SCC(=O)Nc2ccccc2N2CCCCC2)no1 (stereo not drawn),-2.56%
22,CC1(OC(=O)CCc2ccccc2)C(=O)C=C2C=C(c3ccc(C#N)cc3)N(CCc3ccccn3)C=C2C1=O (stereo not drawn),25.8%

row,Structure (SMILES),inhibition
1,COc1cccc(-c2nc(CS(=O)CC(=O)NCc3ccc(F)cc3)c(C)o2)c1 (stereo not drawn),7.05%
2,O=C(CNC(=O)c1ccccc1F)c1ccc(Br)cc1,-3.61%
3,COCCNc1nc2nonc2nc1N1CCCC1c1nccs1 (stereo not drawn),31.5% (active)
4,O=C(C1=C(O)C(=O)N(c2ncccn2)C1c1cccs1)c1ccco1 (stereo not drawn),94.5% (active)
5,CCOCCCNC(=O)C(NC(=O)CNC(=O)c1ccccc1)c1ccc(OC)cc1 (stereo not drawn),3.02%
6,CN(C)S(=O)(=O)c1ccc(Cl)c(NC(=O)COC(=O)CC(NC(N)=O)c2ccc(Cl)cc2)c1 (stereo not drawn),-5.65%
7,COc1ncnc2c1N=C1CC(C)(C)CC(N)=C1S2,163% (active)
8,Cc1ccccc1CSCCNC(=O)c1ccc(Cl)c(S(=O)(=O)N2CCOCC2)c1,3%
9,N#Cc1c(-c2ccccc2)cc(-c2ccccc2)nc1SCC(=O)O,6.81%
10,O=C1c2ccccc2C(=O)N1c1cccc2ccccc12,4.16%
11,O=C1CCC(=O)N1CCOP1(=O)COc2ccccc2OC1,4.75%
12,O=C(NCc1ccncc1)C1CCCN(S(=O)(=O)c2ccc(Br)cc2)C1 (stereo not drawn),9.21%
13,CCCCCCCNc1nc(Cl)nc(NCCO)n1,5.24%
14,CC1CCCN(C(=O)c2cc(-c3ccco3)nc3ccccc23)C1 (stereo not drawn),2.8%
15,CCCN1CNC(=S)N(CCc2ccccc2)C1,-3.74%
16,O=c1c2ccccc2nnn1CSc1nc2sc3c(c2c(=O)n1CC1CCCO1)CCC3 (stereo not drawn),-0.57%
17,O=C(O)c1cc(Cl)c(Cl)cc1C(=O)Nc1cccc2ncccc12,5.65%
18,COC(=O)C1CCN(C(=O)c2cc(=O)[nH]c3ccccc23)CC1,1.35%
19,Cc1ccc(C(=O)N2CCCC2)c(F)c1F,8.05%
20,COc1ccc(-n2cnc3cc(NCc4ccco4)ccc32)cc1,6.77%
21,Cc1nn(-c2cc(Cl)ccc2N)c(=O)c2ccccc12,-0.7%
22,COc1ccc(Nc2ccc([N+](=O)[O-])cn2)cn1,47.6% (active)

row,Structure (SMILES),inhibition
1,Cc1ccccc1-n1c(SCC(=O)Nc2cccc3ccccc23)nc(O)cc1=O,-0.46%
2,Cc1c(Cl)cnc(NC(=O)COC(=O)c2ccc(S(=O)(=O)NCc3ccco3)cc2)c1Cl,35.9% (active)
3,Cc1ccc(SCC(=O)Nc2nncs2)cc1,-0.16%
4,O=c1[nH]n2c(-c3ccccc3)nc(O)c2c2ccccc12,-0.91%
5,CC(C)c1ccc(C2C(C(=O)c3ccco3)=C(O)C(=O)N2CC2CCCO2)cc1 (stereo not drawn),1.85%
6,CCc1cccc(C)c1N1C(=O)CN(Cc2ccccc2)C1=S,-7.16%
7,Oc1ccc(C2Nc3cccc4cccc(c34)N2)cc1,15.2%
8,COc1ccc(C(=O)NCCNc2ccc([N+](=O)[O-])cn2)cc1,-0.8%
9,NC(=O)CC(NC(=O)Cc1cccc2ccccc12)c1ccc(NCc2cc(F)ccc2F)c([N+](=O)[O-])c1 (stereo not drawn),-3.93%
10,CCOc1cc(CNCCN(C)C)c(Cl)cc1OCC(=O)NCCc1ccccc1,-0.08%
11,O=C(NCC1(N2CCCCC2)CCCCC1)c1ccc(NS(=O)(=O)c2ccc(F)cc2)cc1,5.4%
12,Cc1noc(C)c1CSCC(=O)Nc1nc2ccc(Oc3ccccc3)cc2s1,3.02%
13,O=C(NC(=S)Nc1ccc(Cl)c(C(=O)O)c1)c1cncc(Br)c1,-0.3%
14,CSc1c(SCc2ccccc2)cnn(Cc2ccccc2)c1=O,145% (active)
15,COC(=O)CCCC1=CC2=CC(=O)C(C)(OC(=O)c3cccs3)C(=O)C2=CN1CC1CC1 (stereo not drawn),13.4%
16,C=CCNc1nnc(SCC(=O)N2CCCCC2)c2ccccc12,108% (active)
17,Oc1ccc2ccccc2c1N=Nc1nccs1,54.3% (active)
18,O=c1onc(-c2c(F)cccc2F)n1-c1ccccc1Cl,3.32%
19,CCOc1ccc(C2=CC(c3ccccc3)n3ncnc3N2)cc1 (stereo not drawn),14.6%
20,CC(C)c1ccc(NC(=S)NNc2ccc(Cl)c(C(=O)O)c2)cc1,115% (active)
21,CN(CCOc1ccccc1)C(=O)c1cc(-c2ccco2)nc2ccccc12,30.5% (active)
22,C#CCOCCOCCOCCNc1nc(N2CCN(C(=O)C([C@@H](C)CC)n3cc(C(N)COC(=O)C(F)(F)F)nn3)CC2)nc(N2CCN(C(=O)[C@H](Cc3ccc(O)cc3)n3cc(C(N)[C@H](C)CC)nn3)CC2)n1 (stereo partly drawn),14.5%

# From PubChem BioAssay AID2129 (The Scripps Research Institute Molecular Screening Center, 2009)
